High-throughput results as filed in PubChem BioAssay.
Compounds with a hit are over-represented: about 3.5% of the library has one in this group of screens.
MITF inh: human MITF inhibition, primary screen | inhibition, % at 2.6 µM | AID 1259374 | AlphaScreen MITF homodimerization, bead proximity signal | 650,000 compounds, 0.91% hits; in the data active means inhibition above about 50%;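 further: 0% = vehicle wells with protein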
TEAD-YAP block: TEAD-YAP interaction inhibition; HEK-TIYL cells, TEAD-Gal4/YAP UAS-luciferase luminescence; inhibition, % at 9.12 µM; 640,000 compounds, 1.4% hits; AID 1259422; in the data active means inhibition above about 32%;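 further: 0% = median of test compound wells and 100% = reference inhibitor wells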
GPR151 ag: human GPR151 activation; 650,000 compounds, 1% hits; PathHunter beta-arrestin GPR151 cells, luminescence; AID 1508602; Q8TDV0; activation, % at 11.2 µM; in the data active means activation above about 4.9%;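 further: 0% = median of compound wells and 100% = cells with positive control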
Target sequence (Q8TDV0 whole entry, looked up): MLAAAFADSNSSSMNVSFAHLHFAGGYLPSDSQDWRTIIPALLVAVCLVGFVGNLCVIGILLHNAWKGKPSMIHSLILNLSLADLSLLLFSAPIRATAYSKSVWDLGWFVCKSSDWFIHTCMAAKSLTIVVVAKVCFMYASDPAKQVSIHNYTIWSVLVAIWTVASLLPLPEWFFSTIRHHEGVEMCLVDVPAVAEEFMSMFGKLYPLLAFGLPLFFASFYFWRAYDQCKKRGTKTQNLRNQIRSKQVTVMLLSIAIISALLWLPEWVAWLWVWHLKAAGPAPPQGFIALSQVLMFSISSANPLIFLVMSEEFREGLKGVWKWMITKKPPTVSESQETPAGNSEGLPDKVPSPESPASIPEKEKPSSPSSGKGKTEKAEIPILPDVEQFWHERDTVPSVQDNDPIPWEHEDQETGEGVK
FBW7 act: activators of human E3 ligase FBW7. Q969H0. AlphaScreen FBW7–phospho-cyclin E peptide binding, activator screen. normalized activity (activation), % at 26.1 µM. 650,000 compounds, 0.13% hits. AID 1259310; in the data active means normalized activity above about 1.9%;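 further: purified mutant Fbw7 with reduced substrate affinity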
GPR151 conf act: human GPR151 activation, confirmation screen; shares compounds with GPR151 ag; GPR151 PathHunter beta-arrestin cells, luminescence, 90 min; % of EA-reagent control over plate median; activation, % at 11.2 µM; 6,700 tested, under 10 active;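 active means mean percent activation across replicates above the confirmation screen cutoff of 4.91%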
GPR119 counter: GPR119 activation, counter-screen for GPR151 activators. shares compounds with GPR151 ag. GPR119 PathHunter beta-arrestin cells, luminescence, 90 min; 0 = compound-well median, 100 = enzyme-acceptor control. activation, % at 11.2 µM. 6,700 compounds, 0.3% hits;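 active means mean percent activation in the counterscreen above 29.09%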;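 further: counterscreen on off-target GPR119 to flag nonselective hits from the GPR151 activator screen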
Starred values were filed as active, the others as inactive; x = not tested or not shown; ! = a repeat was not active.

SMILES	MITF inh	TEAD-YAP block	GPR151 ag	FBW7 act	GPR151 conf act	GPR119 counter
CCOc1ccccc1N(C)S(=O)(=O)c1ccc2[nH]cc(C(=O)N(CC)CC)c(=O)c2c1	-9	6	5.9*	0	0	8
COc1ccc(CCNC(=O)COc2ccc(C(C)C)cc2)cc1	-6	3	6.7*	0	0	-12
CNc1oc(-c2cccs2)nc1S(=O)(=O)c1ccccc1	-4	1	5.1*	0	0	11
Cc1sc(NC(=O)c2cc3ccccc3oc2=O)nc1-c1ccc(Br)cc1	-2	-6	7.4*	0	2	-2
COC(=O)c1ccccc1NC(=O)CCS(=O)(=O)c1ccc(OC)cc1	5	-9	2	0	x	x
COc1ccc(CCNc2nc(Nc3cnccn3)nc3c2ncn3C2CCCCC2)cc1	-8	14	-1	0	x	x
CCN1/C(=C/C=C/c2oc3ccc(Cl)cc3[n+]2CC)Oc2ccc(Cl)cc21	1	6	0	0	x	x
Cc1cc(C)nc(NC(=O)Cc2ccc(F)cc2)n1	-1	-6	13*	0	0	-3
CC(C)CC(NC(=O)C(C)NC(=O)CNC(=O)C(NC=O)C(C)C)C(=O)NC(C)C(=O)NC(C(=O)NC(C(=O)NC(C(=O)NC(Cc1c[nH]c2ccccc12)C(=O)NC(CC(C)C)C(=O)NC(Cc1c[nH]c2ccccc12)C(=O)NC(CC(C)C)C(=O)NC(Cc1c[nH]c2ccccc12)C(=O)NC(CC(C)C)C(=O)NC(Cc1c[nH]c2ccccc12)C(=O)NCCO)C(C)C)C(C)C)C(C)C (stereo not given)	-5	84*	24*	0	14*	113*
CC(C)(C)c1ccc(-c2n[nH]c(=S)n2-c2ccccc2)cc1	13	1	5.1*!	0	-1	-13
Cc1cc2c(c(-c3ccc(C(N)=O)cn3)c1)OC(CNC(=O)C13CC4CC(CC(C4)C1)C3)C2 (stereo not given)	-9	0	7.1*	0	0	-3
CC(C)Oc1c(Cl)cc(C=O)cc1Cl	12	22	6.8*	0	0	-1
CCOC(=O)N1CCN(c2ncnc3c2c(-c2ccccc2)cn3-c2ccccc2)CC1	-4	-3	1	0	x	x
CCOC(=O)c1sc(NC(=O)c2c(F)cccc2F)nc1C	-6	-7	7.8*	0	0	16
COc1ccc(C2C(C(C)=O)=C(C)N=c3s/c(=C/c4ccccc4)c(=O)n32)cc1 (stereo not given)	8	4	8.8*	0	-1	-5
COc1cc2nc(Nc3nccc4ccccc34)nc(NCCCN3CCCC3=O)c2cc1OC	3	-4	5.6*	0	0	-1
CCCn1c(C)cn2c3c(=O)n(CC(=O)OCc4ccccc4)c(=O)n(C)c3nc12	2	-1	1	0	x	x
COc1cc(CN2CCCCCC2)cc(OC)c1O	18	10	3	0	x	x
Fc1ccccc1C1CCN(Cc2cccnc2)CC1	35	-4	0	0	x	x
Cc1cc(N(C)C)nc(NCCNC(=O)/C=C/c2ccccc2)n1	13	19	5.7*	0	0	-7
Cc1nn(Cc2ccccc2)c(Cl)c1/C=N/Nc1ccc(S(N)(=O)=O)cc1[N+](=O)[O-]	9	10	5.2*	0	1	3
O=C(C1CCCCC1)N1CCOc2ccc(CN3CCN(Cc4ccccn4)CC3)cc2C1	25	2	5.0*	0	0	11
COc1ccc(/C=C/C(=O)N(Cc2ccccc2)Cc2ccccc2)cc1	-2	1	0	0	x	x
Cc1ccc(S(=O)(=O)N2N=C3CCCCC3C2(O)C(F)(F)F)cc1 (stereo not given)	4	-9	0	0	x	x
C[C@@H](O)[C@@H]1NC(=O)[C@H]2CN(C(=O)OCc3ccccc3)CCN2C1=O	15	7	0	0	x	x
SMILES	MITF inh	TEAD-YAP block	GPR151 ag	FBW7 act	GPR151 conf act	GPR119 counter
Cc1[nH]c2ccc(OC(F)(F)F)cc2c1CCNC(=O)c1ccnn1C	12	9	-2	0	x	x
Cc1ccc(-c2nnc(SCC(=O)Nc3ccccc3N3CCOCC3)o2)cc1	12	-6	5.1*	0	0	2
COC1=C(OC)C(=O)C(C/C=C(\C)CC/C=C(\C)CC/C=C(\C)CC/C=C(/C)CC/C=C(\C)CC/C=C(\C)CC/C=C(\C)CC/C=C(\C)CC/C=C(\C)CCC=C(C)C)=C(C)C1=O	11	1	1	1	x	x
Cc1cnc(-c2c(C)nn(C)c2C)nc1NCCc1ccc(O)cc1	1	-1	5.7*	0	1	5
Cc1ccccc1C1(CC(=O)N2CCCC(O)C2)CC(=O)N(Cc2ccncc2)C1=O (stereo not given)	10	-3	2	0	x	x
COc1ccc(O)c(/C=N/N=C2/C(=O)Nc3ccccc32)c1	15	9	6.6*	0	0	-5
CCOC(=O)CCNC(=O)N1CCCC(N(C)CCc2ccccn2)C1 (stereo not given)	-2	-3	5.4*	0	1	-2
C=CCn1c(SC(C)C)nc2c1c(=O)n(C)c(=O)n2C	3	-1	8.6*	0	0	3
N#Cc1ccc(NC(=O)CSc2ccc(Br)cc2)cc1	-15	-8	1	0	x	x
CCC(C)C(=O)N1CCC(C(=O)Nc2ccc(-c3nc4ccccc4o3)cc2)CC1 (stereo not given)	-9	-7	1	0	x	x
COC(=O)c1ccccc1NC(=O)c1cc(OC(C)=O)cc(C(=O)Nc2ccccc2C(=O)OC)c1	5	0	-1	0	x	x
Cc1nn2c(-c3ccccc3)csc2nc1=O	-7	10	2	0	x	x
CCOC(=O)C1=C(C)N=c2s/c(=C\c3ccc(C)cc3)c(=O)n2C1c1ccc(F)cc1 (stereo not given)	-4	5	3	0	x	x
CC(C)(S)C(N)C(=O)O (stereo not given)	1	-9	5.1*!	0	0	-9
CCc1nc2ccccc2c(NC(=O)CN2CCC(C)CC2)c1C	44	-2	5.3*	0	0	-3
COc1ccccc1N=C1SC(CC(=O)Nc2cccc([N+](=O)[O-])c2)C(=O)N1C (stereo not given)	-3	-6	14*	0	-1	-7
O=C(c1ccc(-n2cnnn2)cc1)N1CCCc2ccccc21	-10	0	5.0*	0	0	-8
COC(=O)c1cnc(N2CCN(c3ccccn3)CC2)c2ccccc12	-8	-12	1	0	x	x
O=C(COC(=O)CCC(=O)c1ccc(F)cc1)Nc1ccc(F)c(F)c1	9	8	0	0	x	x
O=C(CSc1ncnc2c1nnn2Cc1ccccc1F)N1CCc2ccccc21	8	-1	-1	0	x	x
O=C(NCC(c1ccc2c(c1)OCO2)N1CCN(c2ccccc2F)CC1)c1cnccn1 (stereo not given)	15	-23	5.5*	0	1	6
Cc1nc(N2CCOCC2)c2c(C)c(C(=O)Nc3cccc(C(F)(F)F)c3)sc2n1	-5	6	5.8*	0	-1	-14
CCOC(=O)N1CCN(CC(O)COc2ccc([N+](=O)[O-])cc2)CC1 (stereo not given)	-12	-4	5.4*	0	1	19
O=C(CN1C(=O)CSC1=O)c1ccc(Cl)cc1	-6	0	1	0	x	x
